A short description of assay [1]: growth inhibition, single agent or in combination, cell-based, chromothripsis tumors, cisplatin or BGB combos (AID 1671449).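 Note: cells exposed for 96 hours; 0% = vehicle DMSO and 100% = killing by high DMSO.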 As to conditions: LFS_MB_P medulloblastoma cells.
Assay [2] is described as follows: growth inhibition, single agent and combos, cell-based, chromothripsis tumors, cisplatin or BGB combos (AID 1671450).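 Note: cells exposed to compound for four days; 0% = vehicle DMSO and 100% = cell killing by high DMSO.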 As to conditions: HDN33 neuroblastoma cells, stronger effect = higher value.
Assay [3] in a line: growth inhibition, single agents and combos, ICB984, cell-based, cisplatin or BGB combos, synergistic combos for chromothripsis tumors (AID 1671451; call rule not given here;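 note: cells exposed for 96 hours before readout; 0% = vehicle DMSO and 100% = killing by high DMSO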). The note with it: ICB984 medulloblastoma cells, drug combinations, stronger effect = higher value.
Assay [4] is described as follows: growth inhibition, single agents and combos, LFS_MB_1R, cell-based, cisplatin or BGB combos, synergistic combos for chromothripsis tumors (AID 1671452).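 Note: cells exposed for 96 hours before readout.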 As to conditions: LFS_MB_1R medulloblastoma cells, stronger effect = higher value.
Assay [5] can be described thus: growth inhibition, single agents and combos, HTB85, cell-based, BGB or cisplatin IC20 combos, synergistic combos for chromothripsis tumors (AID 1671453).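 Note: cells exposed for 96 hours before readout; 0% = vehicle DMSO and 100% = high DMSO killing control.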 The note with it: HTB85 osteosarcoma cells, drug combinations, stronger effect = higher value.
A short description of assay [6]: growth inhibition, single agents and combos, CRL2098, cell-based, BGB or cisplatin IC20 combos, synergistic combos for chromothripsis tumors (AID 1671454).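 Note: cells exposed for 96 h before readout; 0% = vehicle DMSO and 100% = killing by high DMSO.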 The note with it: CRL2098 osteosarcoma cells, drug combinations, stronger effect = higher value.
The nature of assay [7]: growth inhibition, single agents and combos, HD-MB03, cell-based, BGB or cisplatin IC20 combos, synergistic combos for chromothripsis tumors (AID 1671455; in the data active = inhibition above about 83%;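 note: 0% = vehicle DMSO and 100% = high DMSO as cytotoxic control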). As to conditions: HD-MB03 medulloblastoma cells, stronger effect = higher value.
A short description of assay [8]: growth inhibition, single agents and combos, UWB1.289, cell-based, BGB or cisplatin combos, synergistic combos for chromothripsis tumors (AID 1671456).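 Note: cells exposed to compound for four days; 0% = vehicle DMSO and 100% = killing by high DMSO.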 As to conditions: UWB1.289 ovarian carcinoma cells, stronger effect = higher value.
Assay [9] in a line: growth inhibition, single agents and combos, LFS_MB_2R, cell-based, cisplatin combos, synergistic combos for chromothripsis tumors (AID 1671457).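 Note: cells exposed to compound for four days before readout.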 As to conditions: LFS_MB_2R medulloblastoma cells, stronger effect = higher value.
Assay [10] is described as follows: growth inhibition, MDA-MB-436, cell-based, BGB or cisplatin combos, synergistic combos for chromothripsis tumors (AID 1671458; call rule not given here;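 note: cells exposed for 96 hours; 0% = vehicle DMSO and 100% = killing by high DMSO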). The note with it: MDA-MB-436 breast carcinoma growth inhibition, drug combinations, stronger effect = higher value.
Assay [11] is described as follows: UWB1.289_BRCA1 ovarian cancer growth, cell-based, BGB or cisplatin combinations (AID 1671459). As to conditions: UWB1.289 BRCA1 ovarian carcinoma, drug combinations, stronger effect = higher value.
Assay [12] can be described thus: drug combination toxicity in non-malignant astrocytes – cell-based, BGB or cisplatin IC20 combos, cytotoxicity control for chromothriptic childhood tumor combination screen (AID 1671460).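 Note: cells exposed to compounds for 96 hours before viability readout; 0% = vehicle and 100% = killing control.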 As to conditions: Human astrocytes, viability inhibition, drug combinations, at 0.5 µM, stronger effect = higher value.
Assay [13] is described as follows: BT084 cell growth, single and combined drugs, ICGC_MB145, cisplatin and BGB IC40 combos (AID 1671461).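 Note: cells exposed to drugs for 96 hours; 0% = vehicle DMSO and 100% = high DMSO full killing control.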 The note with it: BT084 medulloblastoma cells, drug combinations, stronger effect = higher value.
The nature of assay [14]: RCMB18 cell growth, single agent and combined, cisplatin and BGB IC40 combos (AID 1671462).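 Note: cells exposed to compound for four days.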 The note with it: RCMB18 medulloblastoma cells, stronger effect = higher value.
A short description of assay [15]: CRL1545 cell growth, single agent and combined, cisplatin and BGB IC20 combos (AID 1671464).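 Note: cells exposed to compound for 96 hours before readout; 0% = vehicle DMSO and 100% = high DMSO killing control.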 The note with it: CRL1545 osteosarcoma cells, stronger effect = higher value.
A short description of assay [16]: galactose survival enhancers in mitochondrial complex I cybrids – cell-based, galactose medium, ATP luminescence, primary screen (AID 1645843;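 active = z-score of at least 1.8 in each of two replicates, scored against plate mean and spread of sample wells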;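 note: positive z means more ATP and so rescue of galactose-driven cybrid death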). As to conditions: complex I mutant cybrid cells, 72 h, stronger effect = higher value.
Where [17] appears, read: measured here: combination with BGB IC40, at 0.05 µM.
[18] abbreviates: measured here: with BGB IC20 combination, at 0.5 µM.
The mark [19] stands for this setting: measured here: with cisplatin IC20 combination, at 0.5 µM.
The mark [20] stands for this setting: measured here: combination with cisplatin, at 0.5 µM.
Setting [21] is: measured here: combination with cisplatin, at 5 µM.

The structures appear in SMILES notation. Values joined by “and” are separate entries in the source; they are usually repeats but may differ in a detail not shown here. Equal entries are not always repeated. Where a structure was tested more than once in an assay, its records may differ in their call. Active and inactive are the calls of the source. Cut-off read from the data, not from the text of the source, unless noted: active = inhibition above about 80%; inactive = the rest.

For orientation: inhibition means the relative decrease from the control value, in per cent. Take `CCC1(O)C(=O)OCc2c1cc1n(c2=O)Cc2cc3ccccc3nc2-1` (stereo not given): the inhibition in [1] (at 0.5 µM, stronger effect = higher value) was 88.2% (active) and 9.86% (inactive); in assay [1] (measured here: combination with BGB IC20, at 0.005 µM), -1.21% and 5.58%; in assay [1] (measured here: combination with BGB IC40, at 0.005 µM), -28.3% and -33.2%; in assay [1] (setting [17]) it was -15.4% and -14.9%; in [1] (measured here: combination with cisplatin, at 0.5 µM, stronger effect = higher value), 109% and 46.9%; in [1] (measured here: combination with cisplatin, at 5 µM, stronger effect = higher value) it was 81.5% and 87.5%. Besides, the inhibition in [2] (BGB combo, at 5 µM) is 91.9% and 99.2%; in assay [2] (at 0.5 µM), 76.6% (inactive) and 90.4% (active); in assay [2] (cisplatin combo, at 5 µM) it was 89.8% and 99.4%; in assay [2] (setting [18]), 83.3% and 91.4%; in [2] (setting [19]), 71% and 86.5%; in [2] (single agent, at 5 µM), 93% and 99%. In addition, the inhibition in assay [3] (BGB IC20 combo, at 0.005 µM) is -14.4% and -0.816%; in assay [3] (BGB IC40 combo, at 0.005 µM), 10.1% and 28.9%; in assay [3] (BGB IC40 combo, at 0.05 µM) it was 90.9% and 90.2%; in assay [3] (at 0.5 µM), 0.67% (inactive) and -18.7% (inactive); in assay [3] (cisplatin combo, at 0.05 µM), 90.9% and 89.8%; in [3] (cisplatin combo, at 0.5 µM), 8.68% and -15.9%. For the same molecule, the inhibition is -16.2% and -24.5% in assay [3] (cisplatin combo, at 5 µM); -7.75% and -12.5% in [3] (measured here: 5 uM single agent, at 5 µM); 18.3% (inactive) and 58.5% (inactive) in assay [4] (at 0.5 µM); -2.41% and -26.5% in assay [4] (setting [17]); 67.3% and 77.9% in [4] (setting [20]); 84.7% and 77.9% in assay [4] (setting [21]). Also, the inhibition is 87% (active) and 98.3% (active) in [5] (at 0.5 µM); 83.6% and 98.1% in assay [5] (measured here: with BGB IC20, at 0.5 µM); 99.4% and 98.2% in assay [5] (measured here: with BGB IC20, at 5 µM); 89.5% and 97.8% in assay [5] (measured here: with cisplatin IC20, at 0.5 µM); 99.8% and 99.6% in [5] (measured here: with cisplatin IC20, at 5 µM); 99.8% in [5] (single agent, at 5 µM). The inhibition in [6] (at 0.5 µM) is 61.8% (inactive) and 62.7% (inactive); in assay [6] (measured here: combination with BGB at IC20, at 0.5 µM) it was 62.5% and 76.9%; in [6] (measured here: combination with cisplatin at IC20, at 0.5 µM), 58% and 56.3%; in assay [7] (at 0.5 µM), 97.5% (active) and 99.2% (active); in assay [7] (measured here: combo with BGB at IC20, at 0.5 µM) it was 96.5% and 99.2%; in assay [7] (measured here: combo with cisplatin at IC20, at 0.5 µM), 97.2% and 99.2%. In addition, the inhibition was 66.6% (inactive) and 83.3% (active) in [8] (at 0.5 µM); 12.6% and 11.7% in [8] (measured here: inhibition with BGB combination, at 0.05 µM); 11.3% and 20.8% in assay [8] (measured here: inhibition with cisplatin combination, at 0.05 µM); 7.34% (inactive) and -4.41% (inactive) in assay [9] (at 0.5 µM); 19% and 21% in [9] (setting [20]); 76.3% and 69.2% in assay [9] (setting [21]). For the same molecule, the inhibition is 54.1% (inactive) and 72% (inactive) in [10] (at 0.5 µM); 51.4% and 63.7% in [10] (measured here: BGB combination, at 0.5 µM); 74.8% and 70.3% in [10] (measured here: BGB combination, at 5 µM); 45.3% and 73.5% in assay [10] (measured here: cisplatin combination, at 0.5 µM); 82.3% and 82.8% in [10] (measured here: cisplatin combination, at 5 µM); 99.4% and 98.3% in assay [11] (BGB combination, concentration series, at 5 µM). The inhibition in [11] (at 0.5 µM) was 67.6% (inactive) and 90.7% (active); in [11] (cisplatin combination, concentration series, at 5 µM), 118% and 106%; in assay [12], 60.8% (inactive) and 77.6% (inactive); in assay [12] (measured here: combo with BGB IC20) it was 60.1% and 81.6%; in [12] (measured here: combo with cisplatin IC20), 47.8% and 70.6%; in assay [13] (at 0.5 µM), 14.3% (inactive) and 17% (inactive). Further, the inhibition is 23.6% and 35.1% in assay [13] (cisplatin combination, at 0.5 µM); 44.9% and 40.2% in [13] (cisplatin combination, at 5 µM); 23.9% and 38.2% in [13] (measured here: BGB IC40 combination 0.05 uM, at 0.05 µM); -2.08% and -14.2% in assay [13] (single agent, at 5 µM); 7.46% (inactive) and 14.2% (inactive) in assay [14] (at 0.5 µM); 72.3% and 80.4% in assay [14] (cisplatin combo, at 5 µM). Besides, the inhibition was 5.45% and -12% in assay [14] (measured here: BGB IC40 combination, at 0.05 µM); 49.2% and 53.3% in assay [14] (setting [20]); 23.3% and 47.8% in assay [14] (single agent, at 5 µM); 54% (inactive) and 96.2% (active) in assay [15] (at 0.5 µM); 77.9% and 98.4% in [15] (setting [18]); 42.1% and 95.1% in [15] (setting [19]). Besides, the inhibition was 32% and 28.6% in assay [15] (single agent, at 0.05 µM); 99.8% and 99.9% in assay [15] (single agent, at 5 µM).
On to `CCCOC1CCCN(C2CCN(C)CC2)C1` (stereo not given), for which the z-score in assay [16] is -0.46 (inactive).
With `CC1(C)C(C(=O)N2CCC(n3cc(C4CC4)nn3)CC2)C1(C)C`, in assay [16], the z-score is -0.525 (inactive).

The record behind these values is PubChem BioAssay.
